Source: PubChem BioAssay AID504545 (Broad Institute, 2011)
Potency and affinity values are given separately. Results filed as inconclusive are left out. A number with no mark means an inactive call. The rule behind the calls is not given here.

Target: Cyclin-dependent kinase 5 activator 1 (Homo sapiens) + Cyclin-dependent kinase 5 (Homo sapiens) (UniProt Q15078+Q00535)
Test: CDK5/p35 kinase inhibitors, dose response, biochemical, cherry-picked samples, set 2 (AID 504545)
Settings: biochemical plate reader; series mostly up to 30 µM; activity change, negative = inhibition: at the top concentration

Cyclin-dependent kinase 5 activator 1 (Homo sapiens) + Cyclin-dependent kinase 5 (Homo sapiens), sequence (Q00535 whole entry, looked up): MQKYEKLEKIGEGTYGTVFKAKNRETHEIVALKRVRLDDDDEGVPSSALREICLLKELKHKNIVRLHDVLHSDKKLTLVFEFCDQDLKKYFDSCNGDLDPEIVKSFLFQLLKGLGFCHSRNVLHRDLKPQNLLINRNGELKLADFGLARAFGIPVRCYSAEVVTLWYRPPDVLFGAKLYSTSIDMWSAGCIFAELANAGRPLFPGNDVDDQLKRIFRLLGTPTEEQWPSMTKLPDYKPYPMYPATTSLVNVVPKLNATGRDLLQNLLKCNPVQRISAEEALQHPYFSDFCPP
Cyclin-dependent kinase 5 activator 1 (Homo sapiens) + Cyclin-dependent kinase 5 (Homo sapiens), sequence (Q15078 whole entry, looked up): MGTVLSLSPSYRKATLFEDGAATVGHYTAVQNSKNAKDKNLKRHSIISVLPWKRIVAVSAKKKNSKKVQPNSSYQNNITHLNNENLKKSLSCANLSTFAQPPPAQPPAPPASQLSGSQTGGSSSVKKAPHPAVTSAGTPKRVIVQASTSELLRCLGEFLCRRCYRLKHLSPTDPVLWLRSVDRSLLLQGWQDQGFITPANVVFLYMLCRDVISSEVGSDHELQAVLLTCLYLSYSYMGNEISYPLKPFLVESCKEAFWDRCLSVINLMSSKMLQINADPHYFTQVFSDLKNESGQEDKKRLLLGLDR

Structure (SMILES)	activity change, negative = inhibition [%]
Nc1ccc(CC2=NCCN2)cc1	-11.6
Nc1ncnc2c1ccn2[C@@H]1O[C@H](CO)[C@@H](O)[C@H]1O	1.79
COc1cc2c(ccc3c4cc(OC)c(OC)cc4c[n+](C)c23)cc1O	-2.52
NC(=O)c1c(Br)n(C2OC(CO)C(O)C2O)c2ncnc(N)c12 (centres undefined)	-11
